According to PubChem BioAssay (NCI):
This is part of a sample that, as a whole, favours compounds with a hit. Of some 79,000 tested, about 15% had one in any assay. Values without a mark were called inactive. Calls of active or inactive are those of the source. Cut-off read from the data, not from the text of the source: active = growth inhibition above about 70%; inactive = the rest.

How the values were obtained:
[1] = NCI Yeast Anticancer Drug Screen. Data for the rad50 strain (AID 155);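 note: 0% = growth of vehicle-only cultures of the same strain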; conditions: S. cerevisiae rad50 strain growth inhibition; at 50.0 µM; active compounds read high
Outline: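 Readout: growth inhibition relative to vehicle-treated cultures. Compound exposure was carried out in a genetically defined yeast strain deficient in DNA damage repair.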

[2] = NCI Yeast Anticancer Drug Screen. Data for the mec2-1 strain (AID 157); conditions: S. cerevisiae mec2-1 strain, at 50.0 µM, active compounds read high
Outline: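 Mutant yeast (mec2-1) grown with compound; growth inhibition relative to vehicle control reported.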

[3] = NCI Yeast Anticancer Drug Screen. Data for the sgs1 mgt1 strain (AID 161);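 note: 0% = growth of cultures given vehicle only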; conditions: S. cerevisiae sgs1 mgt1 strain, at 50.0 µM, active compounds read high
Outline: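 Yeast cells carrying a defined DNA-repair defect were exposed to test compounds. Growth inhibition was measured relative to vehicle-treated controls.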

[4] = NCI Yeast Anticancer Drug Screen. Data for the cln2 rad14 strain (AID 165);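 note: 0% = growth equal to vehicle treated cultures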; conditions: S. cerevisiae cln2 rad14 strain, at 50.0 µM, active compounds read high
Outline: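 Readout is yeast growth inhibition versus vehicle-treated controls, using a strain with cln2 and rad14 alterations exposed to compound.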

[5] = NCI Yeast Anticancer Drug Screen. Data for the bub3 strain (AID 167); conditions: S. cerevisiae bub3 mutant strain, at 50.0 µM, active compounds read high
Outline: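 Readout: yeast growth inhibition, expressed relative to vehicle-only wells. The test organism is a mutant strain from a panel with lesions in DNA repair or checkpoint genes.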

[6] = NCI Yeast Anticancer Drug Screen. Data for the mlh1 rad18 strain (AID 175); conditions: S. cerevisiae mlh1 rad18 strain growth inhibition; at 50.0 µM; active compounds read high
Outline: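 Genetically defined yeast (DNA repair-deficient) exposed to compounds; growth inhibition determined relative to vehicle.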

Row | Structure (SMILES) | growth inhibition [1] | growth inhibition [2] | growth inhibition [3] | growth inhibition [4] | growth inhibition [5] | growth inhibition [6]
1 | CC(C)(C)C1CC/C(=N\Nc2ccc([N+](=O)[O-])cc2[N+](=O)[O-])C(Cc2ccccc2)C1 (stereo unspecified) | 11.9% | 21.1% | 19.5% | -26.6% | 16.9% | 0%
2 | CN(C)CC1CCC(=C2CCCC2)C1=O (stereo unspecified) | -8.9% | -10.7% | 11.8% | 6.2% | 3.6% | 20.6%
3 | Nc1ncc[nH]c1=O | -16.1% | -4.1% | 1.25% | -4.1% | 2.9% | -20.2%
4 | COC(=O)c1sc2c(=O)c(C(=O)OC)c(C(=O)OC)sc2c(=O)c1C(=O)OC | 23.1% | 27.4% | 54.3% | -1.1% | 50.9% | 38.6%
5 | C1CC2CCC1CN(C1COC(N3CC4CCC(CC4)C3)CO1)C2 (stereo unspecified) | -5.15% | 1.55% | 9.7% | 58.4% | 4.9% | -0.65%
6 | O=C1OC(=O)c2ccc([N+](=O)[O-])c3c(C(=O)O)ccc1c23 | 5.1% | -19.2% | -22.9% | -1.65% | 2.55% | 2.85%
7 | Cc1c(N/C=C(\C#N)C(=O)c2ccc(Cl)cc2)c(=O)n(-c2ccccc2)n1C | -8.15% | 6.6% | -7.25% | 27.2% | 2.35% | 30.9%
8 | CCC1(CC)C(=O)NN(C(=O)c2ccccc2)C1=O | 19.3% | -20.1% | 28.4% | 13.6% | -4.45% | -43.4%
9 | CC1CCCN(N=Nc2ccc(Br)cc2-c2nc(N)c3cc(Br)ccc3n2)C1 (stereo unspecified) | 99.2% (active) | 99.2% (active) | 99.5% (active) | 98.2% (active) | 99% (active) | 99% (active)
10 | COc1ccc2[nH]c(C(F)(F)F)cc(=O)c2c1 | 9.4% | 11.7% | 5.2% | -7.95% | 4.65% | 14.8%
11 | CC12CCC(C/C1=N\O)C2(C)CBr (stereo unspecified) | 13.4% | -2.15% | -4.35% | -1.1% | -2.3% | 5.1%
12 | Cc1cccc(C)c1NC(=O)C(Cl)(Cl)Sc1ccc(Cl)cc1Cl | 0.3% | -34.9% | 5.9% | 8.65% | -5.2% | -2.6%
13 | O=C1C2C3C=C4c5ccccc5N(c5ccccc5)C4([C@@H]2C(=O)N1c1ccc(F)cc1)[C@H]1C(=O)N(c2ccc(F)cc2)C(=O)[C@@H]31 (stereo partly specified) | 35% | 23.6% | 11.5% | 40.1% | 21.4% | 34.9%
14 | CCCCCCCCOC(=O)Nc1cccc2ccccc12 | -12.8% | -11.2% | -2.6% | -39.7% | -4.35% | -9.2%
15 | CCCC1(C)OCC(C)([N+](=O)[O-])CO1 (stereo unspecified) | -26% | -11.2% | -3.25% | -22.4% | -24% | 10.8%
16 | Cc1ccc(C)c(NC(=O)CCC(=O)CC(=O)C(C)(C)C)c1 | -3.25% | 8.35% | 5.3% | 15.5% | -6.4% | 12.7%
17 | COc1ccc(N=Nc2sc(N)nc2-c2cccc([N+](=O)[O-])c2)cc1 | 5% | 4.85% | 10.1% | -13.8% | 8.6% | 11.7%
18 | CC(=O)NCCc1ccc(OCc2ccccc2)cc1 | -7.15% | 2.25% | 3.7% | -51.5% | -19.4% | -1.45%
19 | O=C1C(O)CCN1C1CCCCC1 (stereo unspecified) | 10.7% | -6.95% | -0.3% | -2.85% | 4.55% | 0.2%
20 | CCOC(=O)CC(=O)Nc1cc(C)cc(C)n1 | 2.1% | 14.5% | 9.5% | 32.6% | 25.1% | 5.7%
21 | CC(=O)OC1CCC2(C)C(CCC3C2CCC2(C)C3CCC2C(C)(C)O)C1 (stereo unspecified) | -2.2% | 0.3% | -16.4% | -9.15% | -2.45% | 20.6%

Row | Structure (SMILES) | growth inhibition [1] | growth inhibition [2] | growth inhibition [3] | growth inhibition [4] | growth inhibition [5] | growth inhibition [6]
22 | CCCCCCCOc1ccc(/C=C\c2cc[n+](CCCCCCCC[n+]3ccc(/C=C\c4ccc(OCCCCCCC)cc4)cc3)cc2)cc1 | -22.4% | -7.95% | -14.2% | 22.7% | 8.1% | 10.2%
23 | CCC(=O)c1nc(N)[nH]c1CC | -36.7% | -21.6% | -12.1% | -44.3% | -3% | -6.45%
24 | Cc1ccc(S(=O)(=O)n2cncc2CO)cc1 | -33.7% | -26.8% | -15.1% | 7.55% | 4.05% | -10.7%
25 | O=c1[nH]cc(COCCO)c(=O)[nH]1 | -20.1% | -2.8% | -19.4% | 7.4% | -18% | 7.2%
26 | CN(/N=C/c1ccc(O)c(/C=N/N(C)c2ccccn2)n1)c1ccccn1 | -9.45% | 8% | -3.35% | -11.9% | -2.7% | 8.3%
27 | COC(=O)c1nc(N)nc(C(=O)OC)c1C(=O)C(C)(C)C | -11.1% | -10.8% | -25.9% | -23.6% | -41.6% | -28.8%
28 | O=C(c1ccccc1)C(C(c1ccc(Cl)cc1)N1CCOCC1)N1CCOCC1 (stereo unspecified) | 5.15% | 2.75% | 16.8% | 19.9% | 10.7% | 7.65%
29 | Oc1ccc(C(c2ccc(O)cc2)c2ccc(O)cc2)cc1 | 2.1% | 3.9% | 29.9% | 19.1% | 22.1% | -18.2%
30 | O=C(OCCc1ccccc1)C(O)c1ccccc1 (stereo unspecified) | 11.3% | -6.05% | 3% | 10.7% | 6.6% | -1.3%
31 | CC(C)NC1(C(N)=O)CCN(Cc2ccccc2)CC1 | 7.85% | -17.2% | 8.1% | -3.15% | -51.9% | 18.1%
32 | COc1ccc(/C=C2\N=C(c3ccc([N+](=O)[O-])cc3)OC2=O)cc1Br | 29.9% | 21.6% | 27.5% | 23.4% | -1.95% | 29.4%
33 | Nc1ccc2c(c1)CC1CC(=O)NN=C21 (stereo unspecified) | 29.5% | 9.95% | 9.4% | 3.35% | -3.15% | -22.2%
34 | CN(C)C1CCC(C=C(C2CCC(CC(=O)O)CC2)C2CCC(CC(=O)O)CC2)CC1 (stereo unspecified) | -2.95% | -21.5% | 9.6% | 13.6% | 1.05% | 6.3%
35 | C=C1CC2(CC(c3ccccc3Cl)OC(c3ccccc3Cl)C2)OC1=O (stereo unspecified) | 27.2% | 47.2% | 23.2% | 33.2% | 20.7% | 18.8%
36 | COc1cccc2c1C(=O)OC2c1cccc2ccccc12 (stereo unspecified) | 10.5% | -7.45% | 7.25% | 28.2% | 4.3% | 16%
37 | COc1ccc2nc(-c3ccc(F)cc3)cc(C(=O)O)c2c1 | -4.6% | -14.7% | 9.75% | 16.9% | 10.2% | 17.1%
38 | CCC(CC)CC1CCCCC1O (stereo unspecified) | -30.7% | -44% | -46.9% | -17.2% | -48.7% | -11.9%
39 | COC(=O)c1ccc(C(=O)c2ccccc2)cc1 | -1.15% | 9.15% | 27.9% | 5.55% | 14.2% | 7.7%
40 | O=C1c2ccccc2C(=O)c2c1nnn2-c1ccccc1 | 41.7% | 5.95% | 21.2% | -4.45% | 17.2% | -2.15%
41 | CCOC(=O)N1c2ccccc2OC1C#N (stereo unspecified) | -17.3% | 1.3% | -4.4% | -33.1% | 51.3% | 13.5%
